The source made the active and inactive calls.
Legend:
[1] = binders of probe aFSTL3 on microarray, primary screen, stem cell growth factor project, biochemical, small-molecule microarray, fluorescence 635/667 (AID 1064); conditions: higher = more signal;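 also: measures binding of the biotinylated anti-FSTL3 antibody to printed compounds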
[2] = binders from COS7 lysate, DM2A8 probe, primary screen, torsin A project, cell lysate, small-molecule microarray, fluorescence 635/667 (AID 1065); conditions: higher = more signal, COS7 lysate expressing mutant human TOR1A
[3] = binders of probe aFGF2 on microarray, primary screen, stem cell growth factor project, biochemical, small-molecule microarray, fluorescence 635/667 (AID 1067); conditions: higher = more signal;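 also: measures binding of biotinylated aFGF2 protein to printed compounds on slides; z-score merges feature fluorescence and signal-to-noise across triplicate slides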
[4] = binders of probe aFGF10 on microarray, primary screen, stem cell growth factor project, biochemical, small-molecule microarray, fluorescence 635/667 (AID 1071); conditions: higher = more signal;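 also: score merges 667 nm spot intensity and signal to noise from triplicate slides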
[5] = molecular target: Neurogenic locus notch homolog protein 2 (Homo sapiens) (UniProt Q04721); experiment: Notch2 binders on small-molecule microarrays, primary screen, biochemical, small-molecule microarray, 635 nm fluorescence, stem cell growth factors (AID 1073); conditions: Notch2 binding, higher = more signal
[6] = molecular target: Pro-neuregulin-1, membrane-bound isoform (Homo sapiens) (UniProt Q02297); experiment: NRG1 binders on small-molecule microarrays, primary screen, psychiatric disease protein project, biochemical, small-molecule microarray, fluorescence 635/667 (AID 1075); conditions: NRG1 binding, 635 nm fluorescence, higher = more signal;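 also: score combines 667 nm spot fluorescence with signal to noise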
[7] = tested on: Neuregulin-1 EGF-like domain; experiment: binders of neuregulin-1 EGF-like domain, primary screen, biochemical, small-molecule microarray, 635 nm fluorescence (AID 1081); conditions: small-molecule microarray binding, higher = more signal;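 also: binding of the protein to compounds printed on small-molecule microarray slides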
[8] = FRG1 promoter luciferase signal modulators, primary screen, FRG1 inhibition for FSHD, cell-based, C2C12 myotubes, firefly/Renilla luciferase, luminescence (AID 1084); conditions: higher = more signal, called active from +8 up or from −8 down
[9] = binders of probe aFST on microarray, primary screen, stem cell growth factor project, biochemical, small-molecule microarray, fluorescence 635/667 (AID 1086); conditions: higher = more signal;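 also: score merges 667 nm fluorescence with signal-to-noise of each printed compound spot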
[10] = binders of probe aHhip on microarray, primary screen, stem cell growth factor project, biochemical, small-molecule microarray, fluorescence 635/667 (AID 1087); conditions: higher = more signal;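 also: score merges spot fluorescence at 667nm with spot signal to noise ratio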
[11] = tested on: PRMT1 (protein arginine N-methyltransferase 1); experiment: PRMT1 binders on small-molecule microarrays, primary screen, biochemical, small-molecule microarray, 635 nm fluorescence (AID 1088); conditions: small-molecule microarray binding, higher = more signal;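 also: binding of Prmt1 protein to compounds spotted on small-molecule microarray slides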
[12] = yeast growth modulation, basal conditions, primary screen, YJM789 clinical isolate, OD600, 24 h (AID 1089);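 also: growth of clinical yeast isolate S. cerevisiae YJM 789 seeded 1000 cells per well; test concentration not given here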; conditions: S. cerevisiae YJM789 growth, higher = more signal, called active from +8 up or from −8 down
[13] = fission yeast growth modulation, primary screen, strain 972, OD600, 24 h, no modulator (AID 1090);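 also: basal condition with compound alone and no growth modifier present; test concentration not given here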; conditions: S. pombe 972 growth, higher = more signal, called active from +8 up or from −8 down
[14] = S. cerevisiae growth modulation with rapamycin, primary screen, strain BY4716, OD600, 96 h (AID 1091); conditions: higher = more signal, called active from +8 up or from −8 down; also: test concentration not given here
[15] = molecular target: Torsin-1A-interacting protein 2 (Homo sapiens) (UniProt Q8NFQ8); experiment: LULL1 binders on small-molecule microarray, primary screen, cell lysate, human LULL1 lysate, 635/667 nm fluorescence (AID 1092); conditions: hLULL1 lysate binding, 635 nm fluorescence, higher = more signal;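 also: probe is lysate of COS7 cells overexpressing human LULL1; score merges per-feature 667 nm fluorescence with signal-to-noise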
[16] = E. coli growth modulation, two-sided OD650, primary screen, E. coli filamentation project, strain DRC41, 24 h (AID 1093); conditions: OD650, 24 h, higher = more signal, called active from +8 up or from −8 down;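 also: MC1000 strain lacking acrAB efflux and sulA so SOS filamentation is blocked; test concentration not given here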
[17] = small-molecule microarray binders of probe aLefty2, primary screen, biochemical, biotinylated probe, 635/667 nm fluorescence (AID 1094); conditions: higher = more signal;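 also: score merges spot fluorescence near 667 nm with spot signal-to-noise ratio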
[18] = tested on: Noggin (protein binding on small-molecule microarray); experiment: Noggin binders on small-molecule microarray, primary screen, biochemical, 635/667 nm fluorescence (AID 1095); conditions: 635 nm fluorescence, higher = more signal;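 also: score merges 667 nm feature fluorescence with signal to noise over triplicate slides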
[19] = molecular target: Neurogenic locus notch homolog protein 3 (Homo sapiens) (UniProt Q9UM47); experiment: NOTCH3 binders on small-molecule microarray, primary screen, biochemical, 635/667 nm fluorescence (AID 1096); conditions: NOTCH3 binding, 635 nm fluorescence, higher = more signal
[20] = small-molecule microarray binders of probe aEGFR, primary screen, biochemical, biotinylated probe, 635/667 nm fluorescence (AID 1097); conditions: higher = more signal;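 also: probe is a biotinylated anti-EGFR antibody binding compounds printed on slides; score combines fluorescence near 667 nm and signal to noise of each spot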

Sequence of Neurogenic locus notch homolog protein 3 (Homo sapiens) (Q9UM47 whole entry, looked up): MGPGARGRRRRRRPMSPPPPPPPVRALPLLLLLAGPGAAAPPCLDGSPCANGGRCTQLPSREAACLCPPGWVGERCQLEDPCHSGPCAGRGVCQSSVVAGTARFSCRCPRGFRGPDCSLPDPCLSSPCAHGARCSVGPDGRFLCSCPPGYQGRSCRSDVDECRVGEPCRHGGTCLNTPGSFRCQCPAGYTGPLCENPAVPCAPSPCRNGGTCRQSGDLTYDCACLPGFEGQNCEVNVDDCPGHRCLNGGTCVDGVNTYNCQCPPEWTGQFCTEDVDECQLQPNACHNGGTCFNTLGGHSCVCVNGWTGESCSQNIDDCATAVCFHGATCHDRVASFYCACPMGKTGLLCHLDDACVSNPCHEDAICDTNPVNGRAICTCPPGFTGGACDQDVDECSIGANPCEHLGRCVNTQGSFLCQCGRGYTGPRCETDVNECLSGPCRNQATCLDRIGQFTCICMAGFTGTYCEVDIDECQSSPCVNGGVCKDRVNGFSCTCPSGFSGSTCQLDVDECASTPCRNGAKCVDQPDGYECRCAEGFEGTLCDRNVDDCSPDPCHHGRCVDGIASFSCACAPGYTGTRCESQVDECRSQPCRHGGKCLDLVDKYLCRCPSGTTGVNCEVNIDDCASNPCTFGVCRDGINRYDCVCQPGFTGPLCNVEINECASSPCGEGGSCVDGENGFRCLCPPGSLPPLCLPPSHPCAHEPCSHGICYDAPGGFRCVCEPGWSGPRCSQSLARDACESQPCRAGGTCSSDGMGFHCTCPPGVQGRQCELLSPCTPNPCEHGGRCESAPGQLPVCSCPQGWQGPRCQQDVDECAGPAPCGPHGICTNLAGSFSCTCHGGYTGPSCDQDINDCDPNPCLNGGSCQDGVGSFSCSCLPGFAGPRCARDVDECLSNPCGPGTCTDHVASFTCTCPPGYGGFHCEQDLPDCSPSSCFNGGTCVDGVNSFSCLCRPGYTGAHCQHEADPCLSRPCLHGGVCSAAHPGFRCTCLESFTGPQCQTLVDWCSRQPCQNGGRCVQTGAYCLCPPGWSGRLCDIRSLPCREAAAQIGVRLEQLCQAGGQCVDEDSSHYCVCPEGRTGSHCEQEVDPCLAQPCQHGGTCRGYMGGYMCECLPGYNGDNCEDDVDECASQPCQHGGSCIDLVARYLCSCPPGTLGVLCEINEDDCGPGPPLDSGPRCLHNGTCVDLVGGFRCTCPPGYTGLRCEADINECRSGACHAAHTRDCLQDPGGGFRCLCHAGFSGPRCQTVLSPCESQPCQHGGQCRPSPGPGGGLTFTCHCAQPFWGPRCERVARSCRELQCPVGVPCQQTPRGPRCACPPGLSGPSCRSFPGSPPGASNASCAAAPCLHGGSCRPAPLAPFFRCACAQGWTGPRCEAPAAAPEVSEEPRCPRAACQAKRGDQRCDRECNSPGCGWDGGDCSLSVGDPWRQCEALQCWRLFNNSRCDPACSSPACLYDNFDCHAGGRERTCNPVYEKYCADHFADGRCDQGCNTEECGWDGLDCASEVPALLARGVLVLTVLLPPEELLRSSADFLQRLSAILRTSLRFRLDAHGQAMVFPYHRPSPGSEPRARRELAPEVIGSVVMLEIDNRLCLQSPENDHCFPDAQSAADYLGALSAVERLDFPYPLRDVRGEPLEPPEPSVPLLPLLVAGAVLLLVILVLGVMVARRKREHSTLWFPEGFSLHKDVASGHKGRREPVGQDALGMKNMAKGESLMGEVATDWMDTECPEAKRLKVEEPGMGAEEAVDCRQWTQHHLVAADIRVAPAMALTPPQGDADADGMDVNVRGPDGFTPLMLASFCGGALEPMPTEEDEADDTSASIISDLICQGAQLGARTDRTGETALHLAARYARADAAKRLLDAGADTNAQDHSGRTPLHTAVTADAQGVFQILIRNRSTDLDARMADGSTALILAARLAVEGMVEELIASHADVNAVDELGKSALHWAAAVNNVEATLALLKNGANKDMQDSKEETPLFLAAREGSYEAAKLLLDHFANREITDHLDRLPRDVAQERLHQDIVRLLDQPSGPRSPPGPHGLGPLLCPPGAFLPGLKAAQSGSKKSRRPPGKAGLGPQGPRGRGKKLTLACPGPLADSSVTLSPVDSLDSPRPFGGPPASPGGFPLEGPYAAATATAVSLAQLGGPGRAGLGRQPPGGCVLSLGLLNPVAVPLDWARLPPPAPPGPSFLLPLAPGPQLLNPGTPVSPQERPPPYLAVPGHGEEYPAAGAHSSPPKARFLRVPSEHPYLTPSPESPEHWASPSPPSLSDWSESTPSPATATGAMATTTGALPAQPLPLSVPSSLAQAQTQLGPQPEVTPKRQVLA
Sequence of Pro-neuregulin-1, membrane-bound isoform (Homo sapiens) (Q02297 whole entry, looked up, the tested form may be a part, canonical isoform): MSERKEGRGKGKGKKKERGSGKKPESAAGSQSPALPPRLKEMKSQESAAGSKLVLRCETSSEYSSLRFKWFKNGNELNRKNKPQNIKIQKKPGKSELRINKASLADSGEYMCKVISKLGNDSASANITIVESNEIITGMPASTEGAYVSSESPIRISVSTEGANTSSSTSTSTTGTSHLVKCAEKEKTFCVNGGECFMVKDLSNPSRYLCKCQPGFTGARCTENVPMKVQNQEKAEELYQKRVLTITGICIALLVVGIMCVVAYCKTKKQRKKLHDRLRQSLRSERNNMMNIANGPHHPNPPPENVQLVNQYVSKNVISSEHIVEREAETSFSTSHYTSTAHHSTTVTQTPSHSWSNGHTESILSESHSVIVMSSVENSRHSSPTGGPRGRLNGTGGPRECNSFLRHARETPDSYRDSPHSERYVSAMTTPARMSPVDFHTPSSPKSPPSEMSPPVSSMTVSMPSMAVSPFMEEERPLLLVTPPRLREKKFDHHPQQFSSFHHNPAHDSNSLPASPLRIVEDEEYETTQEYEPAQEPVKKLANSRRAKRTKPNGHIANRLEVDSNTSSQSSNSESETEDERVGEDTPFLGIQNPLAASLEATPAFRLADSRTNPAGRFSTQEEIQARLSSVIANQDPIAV
Sequence of Torsin-1A-interacting protein 2 (Homo sapiens) (Q8NFQ8 whole entry, looked up): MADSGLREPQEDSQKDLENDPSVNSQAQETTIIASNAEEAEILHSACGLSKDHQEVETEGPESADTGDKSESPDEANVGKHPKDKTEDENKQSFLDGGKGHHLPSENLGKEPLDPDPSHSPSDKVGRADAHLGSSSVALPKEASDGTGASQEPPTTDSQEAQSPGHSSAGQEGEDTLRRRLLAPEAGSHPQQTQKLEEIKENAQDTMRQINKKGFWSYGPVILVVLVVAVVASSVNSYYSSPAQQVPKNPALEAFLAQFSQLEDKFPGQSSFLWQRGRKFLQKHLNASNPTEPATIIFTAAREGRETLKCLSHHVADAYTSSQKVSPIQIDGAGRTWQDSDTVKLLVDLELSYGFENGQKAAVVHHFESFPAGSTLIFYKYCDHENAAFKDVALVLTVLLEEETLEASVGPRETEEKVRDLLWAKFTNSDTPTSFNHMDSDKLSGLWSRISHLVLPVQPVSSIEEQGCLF

| Compound | composite z-score [1] | composite z-score [2] | composite z-score [3] | composite z-score [4] | composite z-score [5] | composite z-score [6] | composite z-score [7] | z-score [8] | composite z-score [9] | composite z-score [10] | composite z-score [11] | z-score [12] | z-score [13] | z-score [14] | composite z-score [15] | z-score [16] | composite z-score [17] | composite z-score [18] | composite z-score [19] | composite z-score [20] |
| --- | --- | --- | --- | --- | --- | --- | --- | --- | --- | --- | --- | --- | --- | --- | --- | --- | --- | --- | --- | --- |
| CN(C)CCCCCCNC(=O)[C@@H]1C[C@@H]2C(=O)N[C@@H](CCCCN)C(=O)N2[C@@H]1c1cccc(OCCO)c1 | 3.04 | 2.4 | 0.862 | 1.13 | 1.05 | 2.75 | 1.52 | 0.718 (inactive) | 3.58 | 1.72 | 1.55 | -5.46 (inactive) | -5.83 (inactive) | -1.3 (inactive) | 4.63 | 0.0508 (inactive) | 1.65 | 1.8 | 1.02 | 1.02 |
| O=C(NCC(F)(F)F)[C@@H]1c2ccccc2C(=O)N(C2CCCCC2)[C@H]1c1ccc(CO)cc1 | -0.176 | -0.527 | -0.116 | 0.0931 | 0.154 | 1.61 | 0.611 | -1.46 (inactive) | 0.249 | 0.0505 | 0.311 | 0.936 (inactive) | 0.372 (inactive) | 0.963 (inactive) | 1.76 | 0.674 (inactive) | -0.117 | 0.276 | 0.254 | -0.0987 |
| COCCOC(=O)N1C(=O)[C@@]2(c3cc(C#CCCO)ccc31)[C@H](C(=O)N1CCc3cc(OC)c(OC)cc3C1)[C@H]1C(=O)O[C@H](c3ccccc3)[C@H](c3ccccc3)N1[C@@H]2c1ccc(O)cc1 | -0.239 | 0.761 | 0.0106 | 0.393 | 1.15 | 1.46 | 1.32 | 0.897 (inactive) | 0.239 | -0.0645 | 1.54 | 1.42 (inactive) | 0.0725 (inactive) | 1.8 (inactive) | 2.55 | 0.199 (inactive) | 0.0262 | 1.07 | 1.08 | -0.0191 |
| CCOC(=O)C[C@H]1[C@H](OC(=O)Cc2ccc3c(c2)OCO3)[C@@H](NC(=O)c2ccc(-c3ccccc3)cc2)c2cc(OCCCO)ccc2N1C(=O)c1ccc2ccccc2n1 | -0.472 | 0.783 | -0.131 | 0.228 | 0.399 | 0.281 | 0.167 | -4.52 (inactive) | 0.0972 | -0.236 | 0.0972 | -1.84 (inactive) | -2.89 (inactive) | -1.13 (inactive) | 0.417 | 1.63 (inactive) | -0.168 | 0.0955 | 0.257 | -0.0661 |
| C=CCOC(=O)[C@H]1[C@@H]2C(=O)O[C@@H](c3ccccc3)[C@@H](c3ccccc3)N2[C@@H](c2ccc(OCCOC(=O)[C@@H]3C[C@@H]4C(=O)N[C@@H](CCCCN(C)C)C(=O)N4[C@@H]3c3ccc(O)cc3)cc2)[C@]12C(=O)Nc1ccc(I)cc12 | -0.617 | 1.04 | -0.0468 | 0.589 | 0.766 | 1.27 | 1.33 | -0.694 (inactive) | 0.429 | -0.112 | 1.46 | 1.36 (inactive) | -1.09 (inactive) | 1.52 (inactive) | 2.77 | -1.34 (inactive) | -0.0823 | 1.51 | 1.05 | 0.0752 |
| CC1CC/C=C\[C@H]2OC34C=CCN(c5ccc(Cl)cc5)C(=O)[C@H]3N(CCO)C(=O)[C@]4(C)C2C(=O)O1 (stereo not given in full) | 0.359 | 0.0741 | -0.12 | -0.472 | -0.749 | 0.93 | 0.842 | -0.39 (inactive) | -0.448 | -0.106 | 0.517 | -1.51 (inactive) | -1.4 (inactive) | -0.528 (inactive) | 0.139 | 0.613 (inactive) | -0.0619 | -0.504 | 0.105 | -0.166 |
| COCCOC(=O)N1C(=O)[C@@]2(c3cc(C#CC4=CCCCC4)ccc31)[C@H](C(=O)Nc1nc3ccccc3s1)[C@H]1C(=O)O[C@H](c3ccccc3)[C@H](c3ccccc3)N1[C@@H]2c1ccccc1OCCO | 0.346 | 0.189 | 0.0871 | 0.77 | 1.49 | 1.15 | 1.08 | 1.29 (inactive) | 0.965 | 0.463 | 1.55 | 1.25 (inactive) | 0.812 (inactive) | 3.25 (inactive) | 2.15 | 0.859 (inactive) | 0.255 | 0.883 | 1.07 | 0.411 |
| CC(C)(C)OC(=O)CC[C@@]12N=C(c3ccc(OCCCO)cc3)O[C@@H]1c1ccccc1N(CCS(=O)(=O)c1ccccc1)C2=O | 0.742 | 0.066 | -0.0174 | -0.366 | 0.893 | 0.729 | 1.11 | -2.9 (inactive) | 0.687 | 0.0302 | 1.07 | -0.0877 (inactive) | 0.326 (inactive) | 0.0825 (inactive) | 2.48 | 1.68 (inactive) | 0.193 | 0.427 | 0.784 | -0.0679 |
| COC(=O)[C@@]1(Cc2ccc(F)cc2)[C@@H]2[C@@H](CC(=O)[C@H]2CC(=O)C(=O)N(C)C)CN1C(=O)c1ccccc1 | 0.367 | -0.178 | 0.287 | 0.855 | 1.76 | 1.3 | 1.18 | -0.439 (inactive) | 2.33 | 0.33 | 0.781 | 0.658 (inactive) | 2.12 (inactive) | 2.7 (inactive) | 2.43 | -0.874 (inactive) | 0.288 | 0.221 | 1.08 | 0.4 |

From PubChem BioAssay
